Targets with a hit are over-represented here; the source holds about 7,900 in all. About 0.6% of all pairs of compound and target were hits. Values without a mark were called inactive.
Key:
Test in all cases: log2 fold change, soluble protein after heating vs DMSO (PISA); higher = thermal stabilisation; K562 cells, 10 uM, 30 min; active = over 0.2 and 3.5 SD of the protein, either way, in both replicates (recomputed)
[1] = compound: COC1=CC=C(C=C1)CN2C=CC3=C2C=C(C=C3)C(=O)NO
Summary of the method: (§1)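 K562 cells at 2×10^6 cells/mL were given 10 μM compound for 30 min. Aliquots then went through 3 min of heating across 48°C-58°C, were pooled, and were extracted in PBS with 0.5% NP-40 at 4°C, and the supernatant after 21,000xg for 90 min was quantified by TMTpro 16plex LC-MS/MS with channel sums equalised. Thermal stability relative to control samples, from duplicates, is given as log2 fold change.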

[2] = compound: CON(C)C(=O)N1N=C(c2cc(F)ccc2F)S[C@@]1(CCCN)c1ccccc1 [filanesib]
Summary of the method: as §1

[3] = compound: CO[C@H]1C[C@@H]2CC[C@@H](C)[C@@](O)(O2)C(=O)C(=O)N2CCCC[C@H]2C(=O)O[C@H]([C@H](C)C[C@@H]2CC[C@H](n3cnnn3)[C@H](OC)C2)CC(=O)[C@H](C)/C=C(\C)[C@@H](O)[C@@H](OC)C(=O)[C@H](C)C[C@H](C)/C=C/C=C/C=C/1C [zotarolimus]
Summary of the method: as §1

[4] = compound: COc1cc(C(=O)O)ccc1NC(=O)[C@@H]1N[C@@H](CC(C)(C)C)[C@](C#N)(c2ccc(Cl)cc2F)[C@H]1c1cccc(Cl)c1F [idasanutlin]
Summary of the method: as §1

[5] = compound: COc1cc(Nc2ncc3c(n2)-c2ccc(Cl)cc2C(c2c(F)cccc2OC)=NC3)ccc1C(=O)O [alisertib]
Summary of the method: as §1

[6] = compound: COc1cc2nc(-c3cc(F)ccc3O)nc(N[C@@H]3CNC[C@H]3C(C)(C)O)c2cc1OC
Summary of the method: as §1

[7] = compound: COc1cc2ncnc(Nc3ccc(F)c(Cl)c3)c2cc1OCCCN1CCOCC1 [gefitinib]
Summary of the method: as §1

[8] = compound: COc1cccc2cc(-c3nc([C@H]4CC[C@H](C(=O)O)CC4)n4ncnc(N)c34)[nH]c12
Summary of the method: as §1

[9] = compound: CS(=O)(=O)CCNCc1ccc(-c2ccc3ncnc(Nc4ccc(OCc5cccc(F)c5)c(Cl)c4)c3c2)o1 [lapatinib]
Summary of the method: as §1

[10] = compound: CS(=O)(=O)N1CCN(Cc2cc3nc(-c4cccc5[nH]ncc45)nc(N4CCOCC4)c3s2)CC1 [pictilisib]
Summary of the method: as §1

Sequence of UniProt O14974 (O14974 whole entry, looked up): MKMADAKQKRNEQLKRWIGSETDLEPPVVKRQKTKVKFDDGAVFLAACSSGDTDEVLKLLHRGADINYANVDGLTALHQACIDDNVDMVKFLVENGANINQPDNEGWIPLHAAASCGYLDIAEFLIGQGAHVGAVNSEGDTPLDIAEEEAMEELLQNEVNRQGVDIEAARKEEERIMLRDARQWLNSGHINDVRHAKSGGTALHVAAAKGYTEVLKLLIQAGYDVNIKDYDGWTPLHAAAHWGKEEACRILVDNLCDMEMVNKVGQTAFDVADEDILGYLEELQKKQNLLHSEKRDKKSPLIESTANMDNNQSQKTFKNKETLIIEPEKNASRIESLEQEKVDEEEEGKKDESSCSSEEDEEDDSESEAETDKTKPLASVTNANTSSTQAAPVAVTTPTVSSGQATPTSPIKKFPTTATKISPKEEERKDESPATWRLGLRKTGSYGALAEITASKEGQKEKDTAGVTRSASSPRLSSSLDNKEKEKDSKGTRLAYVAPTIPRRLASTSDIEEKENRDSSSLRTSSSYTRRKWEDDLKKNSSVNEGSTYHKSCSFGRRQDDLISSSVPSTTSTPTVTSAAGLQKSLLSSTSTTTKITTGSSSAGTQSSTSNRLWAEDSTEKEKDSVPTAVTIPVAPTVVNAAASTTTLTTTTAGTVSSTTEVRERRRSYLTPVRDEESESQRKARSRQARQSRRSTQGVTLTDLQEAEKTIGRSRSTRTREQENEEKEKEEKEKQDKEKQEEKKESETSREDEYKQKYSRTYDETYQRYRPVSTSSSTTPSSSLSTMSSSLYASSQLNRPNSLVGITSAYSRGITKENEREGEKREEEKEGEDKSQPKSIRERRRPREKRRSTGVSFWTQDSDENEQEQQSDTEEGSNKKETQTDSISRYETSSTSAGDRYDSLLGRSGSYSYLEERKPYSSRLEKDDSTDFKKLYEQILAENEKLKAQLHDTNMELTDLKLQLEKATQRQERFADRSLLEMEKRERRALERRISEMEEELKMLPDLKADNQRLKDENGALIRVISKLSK
Sequence of UniProt O75400 (O75400 whole entry, looked up): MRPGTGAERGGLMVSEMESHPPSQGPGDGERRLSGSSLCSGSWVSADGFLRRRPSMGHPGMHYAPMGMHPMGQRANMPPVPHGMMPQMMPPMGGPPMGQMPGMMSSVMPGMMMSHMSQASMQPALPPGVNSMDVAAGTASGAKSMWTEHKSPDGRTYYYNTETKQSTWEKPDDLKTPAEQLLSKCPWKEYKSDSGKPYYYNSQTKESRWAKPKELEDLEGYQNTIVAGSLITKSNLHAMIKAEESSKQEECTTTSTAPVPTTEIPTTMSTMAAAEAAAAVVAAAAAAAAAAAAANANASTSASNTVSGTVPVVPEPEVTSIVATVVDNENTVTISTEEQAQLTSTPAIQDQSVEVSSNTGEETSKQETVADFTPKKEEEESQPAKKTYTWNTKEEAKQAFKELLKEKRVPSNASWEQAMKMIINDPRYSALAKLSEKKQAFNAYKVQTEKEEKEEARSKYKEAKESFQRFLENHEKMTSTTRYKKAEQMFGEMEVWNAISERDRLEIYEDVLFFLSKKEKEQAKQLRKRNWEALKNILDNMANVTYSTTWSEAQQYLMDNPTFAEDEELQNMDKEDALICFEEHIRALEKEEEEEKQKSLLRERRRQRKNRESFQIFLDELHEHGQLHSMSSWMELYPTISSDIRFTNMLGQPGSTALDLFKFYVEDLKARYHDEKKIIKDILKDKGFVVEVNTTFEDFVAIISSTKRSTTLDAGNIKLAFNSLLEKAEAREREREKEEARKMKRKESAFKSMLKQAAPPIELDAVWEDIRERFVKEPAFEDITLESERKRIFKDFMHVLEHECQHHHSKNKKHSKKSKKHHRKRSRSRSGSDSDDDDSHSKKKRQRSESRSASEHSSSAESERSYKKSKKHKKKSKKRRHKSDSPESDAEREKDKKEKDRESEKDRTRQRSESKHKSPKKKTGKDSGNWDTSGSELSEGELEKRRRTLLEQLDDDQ
Sequence of UniProt Q8TBX8 (Q8TBX8 whole entry, looked up): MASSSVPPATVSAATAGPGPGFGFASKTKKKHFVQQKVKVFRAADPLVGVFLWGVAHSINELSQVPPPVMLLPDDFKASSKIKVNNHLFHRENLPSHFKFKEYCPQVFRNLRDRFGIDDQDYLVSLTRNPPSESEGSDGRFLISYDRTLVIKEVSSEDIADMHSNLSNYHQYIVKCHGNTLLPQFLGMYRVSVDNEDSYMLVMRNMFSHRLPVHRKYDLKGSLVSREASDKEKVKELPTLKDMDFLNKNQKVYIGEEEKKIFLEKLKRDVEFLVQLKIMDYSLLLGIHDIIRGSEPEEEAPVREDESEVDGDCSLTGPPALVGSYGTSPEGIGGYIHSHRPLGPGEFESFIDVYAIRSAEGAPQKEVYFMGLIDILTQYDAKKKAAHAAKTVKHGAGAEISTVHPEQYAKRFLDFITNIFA
Sequence of UniProt P17980 (P17980 whole entry, looked up): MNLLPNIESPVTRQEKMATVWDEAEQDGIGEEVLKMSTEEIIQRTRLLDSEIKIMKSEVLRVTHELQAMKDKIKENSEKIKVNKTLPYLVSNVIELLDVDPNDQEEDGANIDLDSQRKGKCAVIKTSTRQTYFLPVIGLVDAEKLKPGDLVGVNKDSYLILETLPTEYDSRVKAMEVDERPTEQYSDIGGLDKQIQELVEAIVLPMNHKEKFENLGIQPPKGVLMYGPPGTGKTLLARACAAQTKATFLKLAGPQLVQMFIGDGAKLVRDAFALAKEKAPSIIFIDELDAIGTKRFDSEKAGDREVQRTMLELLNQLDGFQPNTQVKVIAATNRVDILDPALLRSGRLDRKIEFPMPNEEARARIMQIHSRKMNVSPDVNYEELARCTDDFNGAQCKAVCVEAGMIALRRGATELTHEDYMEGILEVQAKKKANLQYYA
Sequence of UniProt Q96HA1 (Q96HA1 whole entry, looked up): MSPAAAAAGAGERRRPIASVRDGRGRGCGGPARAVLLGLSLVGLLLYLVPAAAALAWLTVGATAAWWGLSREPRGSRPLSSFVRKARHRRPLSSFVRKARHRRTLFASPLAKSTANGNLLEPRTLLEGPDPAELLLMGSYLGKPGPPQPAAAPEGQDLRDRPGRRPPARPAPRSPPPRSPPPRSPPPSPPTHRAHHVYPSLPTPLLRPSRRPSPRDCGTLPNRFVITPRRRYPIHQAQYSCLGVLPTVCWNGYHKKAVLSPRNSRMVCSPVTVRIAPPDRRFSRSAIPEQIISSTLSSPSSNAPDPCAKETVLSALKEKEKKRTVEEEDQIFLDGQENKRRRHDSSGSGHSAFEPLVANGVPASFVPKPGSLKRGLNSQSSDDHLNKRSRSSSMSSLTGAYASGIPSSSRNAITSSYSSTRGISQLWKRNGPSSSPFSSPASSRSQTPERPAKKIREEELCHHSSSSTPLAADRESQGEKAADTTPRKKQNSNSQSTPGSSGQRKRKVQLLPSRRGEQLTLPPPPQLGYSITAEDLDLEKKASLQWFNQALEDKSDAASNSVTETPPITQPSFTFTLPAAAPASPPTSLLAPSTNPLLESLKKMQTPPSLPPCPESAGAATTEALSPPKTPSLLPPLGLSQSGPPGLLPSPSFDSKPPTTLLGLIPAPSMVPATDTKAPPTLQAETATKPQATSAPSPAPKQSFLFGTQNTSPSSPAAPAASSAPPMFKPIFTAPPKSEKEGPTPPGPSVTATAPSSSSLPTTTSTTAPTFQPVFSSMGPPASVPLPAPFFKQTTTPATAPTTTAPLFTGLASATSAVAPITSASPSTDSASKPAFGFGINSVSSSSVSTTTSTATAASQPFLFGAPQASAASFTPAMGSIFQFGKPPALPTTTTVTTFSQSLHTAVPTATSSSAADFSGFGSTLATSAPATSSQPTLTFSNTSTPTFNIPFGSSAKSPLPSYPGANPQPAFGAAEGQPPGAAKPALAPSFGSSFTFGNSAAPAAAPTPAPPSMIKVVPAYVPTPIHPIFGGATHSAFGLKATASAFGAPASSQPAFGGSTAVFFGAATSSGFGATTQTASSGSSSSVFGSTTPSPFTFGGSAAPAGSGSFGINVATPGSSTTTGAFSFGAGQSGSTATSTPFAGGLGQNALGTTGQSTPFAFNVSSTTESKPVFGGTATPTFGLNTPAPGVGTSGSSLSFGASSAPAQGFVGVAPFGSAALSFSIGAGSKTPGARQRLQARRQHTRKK
Sequence of UniProt Q9UNM6 (Q9UNM6 whole entry, looked up): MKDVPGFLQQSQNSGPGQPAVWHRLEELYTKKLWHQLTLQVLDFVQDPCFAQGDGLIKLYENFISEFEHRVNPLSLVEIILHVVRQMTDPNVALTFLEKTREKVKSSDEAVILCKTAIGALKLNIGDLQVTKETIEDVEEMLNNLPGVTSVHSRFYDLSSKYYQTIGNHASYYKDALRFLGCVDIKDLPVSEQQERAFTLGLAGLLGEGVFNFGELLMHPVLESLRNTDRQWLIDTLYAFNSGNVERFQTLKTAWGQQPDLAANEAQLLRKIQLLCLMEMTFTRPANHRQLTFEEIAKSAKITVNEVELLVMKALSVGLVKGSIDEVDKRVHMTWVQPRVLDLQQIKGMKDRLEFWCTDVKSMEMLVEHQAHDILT
Sequence of UniProt Q9BRX2 (Q9BRX2 whole entry, looked up): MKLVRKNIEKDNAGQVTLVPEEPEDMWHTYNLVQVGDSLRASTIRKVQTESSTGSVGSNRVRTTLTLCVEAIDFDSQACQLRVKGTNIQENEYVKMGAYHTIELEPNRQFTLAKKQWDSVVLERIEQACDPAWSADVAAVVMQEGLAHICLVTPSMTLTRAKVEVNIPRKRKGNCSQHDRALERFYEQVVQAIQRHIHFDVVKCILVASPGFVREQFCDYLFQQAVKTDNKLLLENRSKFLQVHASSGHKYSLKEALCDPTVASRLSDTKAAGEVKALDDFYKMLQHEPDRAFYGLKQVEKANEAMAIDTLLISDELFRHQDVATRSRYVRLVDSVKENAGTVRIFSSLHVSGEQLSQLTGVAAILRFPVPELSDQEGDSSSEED
Sequence of UniProt Q93096 (Q93096 whole entry, looked up): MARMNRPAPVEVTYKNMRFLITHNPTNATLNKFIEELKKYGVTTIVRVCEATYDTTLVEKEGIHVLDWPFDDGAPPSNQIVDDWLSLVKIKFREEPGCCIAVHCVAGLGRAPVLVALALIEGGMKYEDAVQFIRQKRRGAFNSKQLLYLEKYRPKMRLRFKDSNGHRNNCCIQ

Row | Target | log2 fold change [1] | log2 fold change [2] | log2 fold change [3] | log2 fold change [4] | log2 fold change [5] | log2 fold change [6] | log2 fold change [7] | log2 fold change [8] | log2 fold change [9] | log2 fold change [10]
1 | PC (UniProt P11498) | 0.05 | 0.08 | -0.04 | -0.372 (active) | -0.039 | 0.14 | 0.024 | 0.014 | -0.011 | 0.09
2 | PDS5A (UniProt Q29RF7) | 0.076 | -0.316 | -0.137 | -0.012 | 0.067 | 0.043 | -0.125 | -0.19 | -0.072 | -0.014
3 | POLR2A (UniProt P24928) | -0.005 | -0.021 | -0.026 | -0.054 | 0.001 | 0.258 (active) | 0.015 | 0.042 | 0 | 0.05
4 | PCNT (UniProt O95613) | -0.228 | 0.006 | -0.001 | 0.075 | 0.02 | 0.055 | 0.085 | 0.257 | -0.174 | 0.285
5 | PTGR2 (UniProt Q8N8N7) | -0.13 | -0.155 | 0.195 | 0.122 | -0.03 | -0.04 | 0.035 | 0 | 0.125 | 0.313
6 | POM121 (UniProt Q96HA1) | -0.03 | 0.055 | -0.018 | 0.146 | – | -0.027 | -0.002 | – | -0.01 | 0.003
7 | PRG4 (UniProt Q92954) | 0.17 | 0.081 | -0.955 (active) | 0.174 | 0.01 | – | 0.034 | 0.229 | – | -0.062
8 | QKI (UniProt Q96PU8) | -0.004 | -0.004 | -0.026 | -0.032 | -0.077 | -0.079 | 0.019 | 0.011 | -0.007 | -0.032
9 | PELO (UniProt Q9BRX2) | 0.001 | 0.128 | 0.158 | -0.024 | 0.489 | 0.053 | 0.009 | 0.001 | -0.06 | -0.111
10 | PDE12 (UniProt Q6L8Q7) | 0.359 (active) | -0.052 | 0.044 | -0.052 | -0.051 | 0.014 | -0.01 | -0.003 | -0.007 | 0.074
11 | PTP4A1 (UniProt Q93096) | 0.009 | -0.088 | 0.05 | 0.089 | -0.129 | -0.267 (active) | 0.033 | 0.04 | 0.024 | 0.068
12 | PKN2 (UniProt Q16513) | 0.001 | -0.085 | 0.01 | -0.016 | – | -0.069 | 0.004 | 0.034 | -0.013 | 0
13 | PMPCB (UniProt O75439) | -0.046 | 0.036 | 0.047 | -0.122 | -0.078 | 0.046 | 0.006 | 0.008 | -0.054 | -0.012
14 | PIK3CD (UniProt O00329) | -0.016 | 0.029 | -0.098 | 0.105 | – | 0.02 | – | – | -0.018 | –
15 | POGZ (UniProt Q7Z3K3) | -0.066 | -0.021 | 0.008 | 0.01 | – | 0.095 | – | – | -0.086 | 0.082
16 | PLBD1 (UniProt Q6P4A8) | -0.076 | -0.051 | -0.057 | 0.019 | 0.169 | -0.016 | 0.019 | 0.048 | 0.03 | 0.039

Row | Target | log2 fold change [1] | log2 fold change [2] | log2 fold change [3] | log2 fold change [4] | log2 fold change [5] | log2 fold change [6] | log2 fold change [7] | log2 fold change [8] | log2 fold change [9] | log2 fold change [10]
17 | PTPN23 (UniProt Q9H3S7) | 0.12 | 0.038 | 0.059 | -0.038 | 0.002 | 0.044 | 0.041 | -0.008 | -0.012 | 0.037
18 | PHKA1 (UniProt P46020) | 0.046 | 0.076 | -0.024 | -0.518 (active) | -0.223 | 0.265 | -0.017 | 0.034 | -0.109 | 0.049
19 | PEX11B (UniProt O96011) | 0.021 | -0.038 | -0.009 | -0.076 | -0.071 | -0.063 | -0.037 | 0.019 | 0.023 | 0.004
20 | PRPF40A (UniProt O75400) | 0.082 | 0.135 | 0.029 | 0.058 | 0.024 | -0.091 | 0.042 | -0.045 | 0.018 | -0.027
21 | POTEI (UniProt P0CG38) | 0.033 | 0.04 | 0.025 | -0.007 | 0.037 | -0.003 | 0.015 | 0.067 | -0.006 | 0.012
22 | PPP1R12A (UniProt O14974) | 0.003 | 0.064 | 0.048 | 0.041 | 0.028 | -0.658 (active) | 0.009 | -0.006 | 0.036 | 0.005
23 | PSMD13 (UniProt Q9UNM6) | -0.127 | 0.095 | 0.009 | -0.054 | -0.04 | -0.025 | -0.026 | -0.05 | 0.038 | -0.01
24 | PIP4K2C (UniProt Q8TBX8) | 0.058 | -0.025 | -0.021 | -0.186 | -0.021 | 0.866 (active) | 0.115 | 0.684 | -0.043 | 0.134
25 | PPP1CA (UniProt P62136) | 0.263 (active) | 0.012 | -0.032 | 0.016 | 0.024 | 0.015 | 0.032 | 0.023 | 0.001 | 0.013
26 | PARP1 (UniProt P09874) | 0.091 | -0.043 | 0.048 | -0.047 | 0.039 | 0.147 | 0.062 | -0.062 | -0.082 | 0.008
27 | PATL1 (UniProt Q86TB9) | -0.015 | -0.009 | 0.076 | 0.049 | -0.035 | -0.135 | – | 0.069 | 0.05 | -0.115
28 | PIP4P2 (UniProt Q8N4L2) | 0.053 | -0.383 (active) | 0.027 | 0.14 | 0.022 | 0.007 | 0.009 | -0.016 | 0.03 | 0.061
29 | PSMC3 (UniProt P17980) | -0.035 | 0.043 | 0.001 | 0.045 | -0.056 | -0.015 | -0.045 | -0.038 | 0.047 | 0.013
30 | PCBP1 (UniProt Q15365) | 0.076 | -0.036 | 0.102 | -0.044 | -0.015 | -0.014 | -0.003 | -0.003 | -0.022 | -0.036
31 | POLD3 (UniProt Q15054) | 0.002 | -0.176 | 0.123 | -0.029 | 0.002 | -0.05 | 0.066 | 0.1 | 0.098 | 0.004
